Source: PubChem BioAssay AID1053117 (Broad Institute, 2014)
Measured potencies and affinities stand elsewhere. The source made the active and inactive calls.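 Rule for the calls: active = compounds lowering cell ATP signal with a fitted half-effect dose at most twice the top valid dose; inconclusive = flat curve with 30 to 70% signal loss, or bad fit; inactive = wrong direction, flat within 30%, or weaker than limit.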

Assay: HEK293 cell cytotoxicity, dose response, cytotoxicity control, cherry-picks, set 5 (AID 1053117);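 note: more negative means greater loss of ATP signal and more cytotoxicity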
Conditions: HEK293T viability, CellTiter-Glo ATP luminescence, 72 h; series mostly up to 26 µM

Compound	outcome
Cc1ccc(S(=O)(=O)N2CC3(C)CN(S(=O)(=O)c4ccc(C)cc4)CC(C)(C2)C3=O)cc1	inactive
CC1(C)Cc2c(C#N)c(SCC(=O)c3ccccc3)nc(N3CCOCC3)c2CS1	inactive
Cc1cccc(N2CCN(S(=O)(=O)c3cn(C)cn3)CC2)c1C	inactive
N#C[C@H]1[C@@H](c2ccccc2C2=CCCCC2)[C@H](CO)N1S(=O)(=O)c1ccccc1	inactive
COc1ncccc1C(=O)NC1CCCc2c1cnn2-c1ccc(C)c(C)c1 (stereo not drawn)	inactive
CCCCOc1ccc(C(C)NC(=O)C2CCCN(S(=O)(=O)CCC)C2)cc1 (stereo not drawn)	inactive
CCC(C)(C)NC(=O)C(OC(=O)c1ccco1)c1ccccc1OC (stereo not drawn)	inactive
C[C@@H]1CN([C@H](C)CO)C(=O)c2cc(NC(=O)C3CCCCC3)ccc2O[C@@H]1CN(C)Cc1ccc(-c2ccccc2)cc1	inactive
CN(C)C(=O)c1ccc(-c2ccc3c(c2)[C@@H]2[C@@H](CCN2C(=O)c2ccc(F)cc2)[C@@H](CO)N3C)cc1	inactive
CO[C@@H]1CN(C)C(=O)c2cc(NC(=O)Nc3ccc(Cl)c(Cl)c3)ccc2OC[C@H](C)NC[C@@H]1C	inactive
N#C[C@@H]1[C@@H](c2ccccc2C2=CCCCC2)[C@@H](CO)N1S(=O)(=O)c1ccccc1	inactive
Nc1nc(-c2cc3c(cc2Cl)OCCO3)cs1	inactive
CSc1ccccc1C(=O)C1CCCN(C(=O)CCc2cccnc2)C1 (stereo not drawn)	inactive
O=C(CC1Nc2ccccc2NC1=O)Nc1ccc2c(c1)OCO2 (stereo not drawn)	inactive
CO[C@H]1CN(C)C(=O)c2cc(NC(C)=O)ccc2OC[C@@H](C)N(C(=O)CN2CCOCC2)C[C@H]1C	inactive
CC(C)C(=O)Nc1ccc2c(c1)C(=O)N(C)[C@@H]1CC[C@H](CC(=O)O)O[C@@H]1CO2	inactive
COC(=O)C[C@@H]1CC[C@H]2[C@@H](COc3ccc(NC(=O)Cc4cccs4)cc3C(=O)N2C)O1	inactive

Compound	outcome
CC(C)(C)c1cc(Cl)c(O)c(NC(=S)NC(=O)c2cccnc2)c1	inactive
C[C@H](CO)N1C[C@H](C)[C@H](CN(C)C)Oc2cc(C#C[C@@H](C)O)ccc2S1(=O)=O	inactive
COc1cccc(S(=O)(=O)N2CC[C@@H]3[C@H]2c2cc(-c4ccc(C#N)cc4)ccc2N[C@@H]3CO)c1	inactive
O=C(c1cccnc1)N1C[C@@H]2[C@H](c3ccccc31)[C@H](CO)N2CC1CCCC1	inactive
C[C@H](CO)N1C[C@H](C)[C@@H](CN(C)Cc2ccc(-c3ccccc3)cc2)Oc2ccc(NC(=O)C3CCCCC3)cc2C1=O	inactive
Cc1cccc(NC(=O)Nc2ccc(S(=O)(=O)Nc3onc(C)c3C)cc2)c1	inactive
COC(=O)C[C@H]1CC[C@@H]2[C@H](COc3ccc(NC(=O)Cc4cccs4)cc3C(=O)N2C)O1	inactive
N#Cc1ccc(-c2ccc3c(c2)[C@@H]2[C@@H](CCN2S(=O)(=O)c2cccc(F)c2)[C@@H](CO)N3)cc1	inactive
O=C(OCC(O)C(O)COC(=O)c1ccccc1)c1ccccc1 (stereo not drawn)	inactive
C[C@H](CO)N1C[C@H](C)[C@@H](CN(C)Cc2ccccc2)Oc2ncc(-c3ccccc3)cc2C1=O	inactive
O=C(Nc1ccccc1F)N1C[C@@H]2[C@H](c3ccccc31)[C@@H](CO)N2C(=O)C1CC1	inactive
CC(C)(C)[S@](=O)N1Cc2cc(C(=O)NCc3ccccc3F)nc(-c3cccc(-c4cncnc4)c3)c2[C@@H]1CCO	inactive
C[C@H]1CN([C@@H](C)CO)C(=O)c2cc(NC(=O)CCCN(C)C)ccc2O[C@H]1CN(C)Cc1ccc(-c2ccccc2)cc1	inactive
Cc1ccc(S(=O)(=O)N2CC[C@H]3[C@H](CO)Nc4ccc(-c5cccc(C(=O)N(C)C)c5)cc4[C@H]32)cc1	inactive
CCCCNC(=O)Nc1nc2ccc(CC)cc2s1	inactive
C[C@H](CO)N1C[C@H](C)[C@@H](CN(C)Cc2ccc(-c3ccccc3)cc2)Oc2ccc(NC(=O)CCCN(C)C)cc2C1=O	inactive
